# Shown is part of a subset that was picked to be rich in hits.
# DUX4 txn inh – DUX4-mediated transcription inhibition. 293T-iDUX4 ZSCAN4-Gaussia luciferase reporter, 24 h; hits give low values. activity change, negative = inhibition, % (test concentration not listed). actives 0.8% (n = 37,000). AID 1224904;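 active means mean inhibition of at least 10% in the main channel, exceeding the control channel by a set limit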;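 further: 0% = median of neutral control wells and -100% = median of positive control wells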
# The depositor's hits bear a star.
SMILES,DUX4 txn inh
CC(=O)N1CC[C@@H]2[C@@H](CO)Nc3ccc(-c4cccc(F)c4)cc3[C@@H]21,13
COc1ccc(S(=O)(=O)N2[C@@H]3CNC[C@H]2C3c2ccc(-c3ccccc3OC)cc2)cc1 (some centres not stated),12
C[C@H]1CN([C@@H](C)CO)C(=O)CCCn2nncc2CO[C@@H]1CN(C)Cc1ccc(C(=O)O)cc1,0
Cc1ccc(S(=O)(=O)N2C[C@@H](O)COC[C@@H]3O[C@H](CC(=O)NCCN4CCCCC4)CC[C@H]32)cc1,6
O=S(=O)(c1cccs1)N1CCCCN2[C@H](C1)[C@H](c1ccc(Br)cc1)[C@@H]2CO,-7
COc1ccc2c3c(n(C)c2c1)[C@@H](CO)N(C)CC31CCN(CC2CC2)CC1,9
O=C(C[C@H]1C[C@H]2c3cc(NC(=O)Cc4ccncc4)ccc3O[C@H]2[C@H](CO)O1)NCc1cc(F)ccc1F,-36*
CCC(=O)N1[C@H](CO)[C@H](c2ccccc2)C12CN(C(=O)Nc1cccc(OC)c1)C2,8
O=C(Nc1ccc(F)cc1)N1CCCCN2[C@H](C1)[C@H](c1ccc(C#CC3CC3)cc1)[C@@H]2CO,24
CCCNC(=O)N1C[C@@H]2N[C@H](C1)C2c1ccc(-c2cccnc2)cc1 (some centres not stated),-1
O=S(=O)(c1ccccc1)N1CCCCN2[C@H](C1)[C@@H](c1ccc(C#Cc3cccnc3)cc1)[C@@H]2CO,0
CCC(=O)Nc1ccc2c(c1)OC[C@@H](C)N(C(=O)C1CC1)C[C@H](C)[C@H](OC)CN(C)C2=O,2
O=C(c1cnccn1)N1CC[C@@H]2[C@H](CO)Nc3ccc(C#Cc4cccnc4)cc3[C@@H]21,-10
C[C@H]1CN([C@@H](C)CO)C(=O)c2c(c3ccccc3n2C)-c2ccccc2CO[C@@H]1CN(C)Cc1ccc(Cl)c(Cl)c1,-49*
C[C@@H]1CN([C@@H](C)CO)C(=O)c2c(c3ccccc3n2C)-c2ccccc2CO[C@H]1CN(C)Cc1cccc(O)c1,-9
CNC(=O)C[C@H]1CC[C@@H]2[C@H](COC[C@@H](O)CN2Cc2ccncc2)O1,5
COc1ccc(C#Cc2ccc3c(c2)[C@H]2[C@H](CCN2C(=O)c2ccccc2F)[C@H](CO)N3)cc1,-32*
C[C@@H]1CN([C@@H](C)CO)C(=O)CCCn2nncc2CO[C@H]1CN(C)Cc1ccc(C(=O)Nc2ccccc2N)cc1,-25*
CCC(=O)N1C[C@@H]2[C@H](c3ccccc31)[C@H](CO)N2Cc1ccccc1Cl,-1
O=C(CC1CC1)N1[C@@H](CO)[C@@H]2c3ccccc3N(S(=O)(=O)c3ccccc3)C[C@@H]21,2
COc1ccccc1-c1cnc2c(c1)C(=O)N([C@@H](C)CO)C[C@@H](C)[C@H](CN(C)Cc1cncnc1)O2,-5
O=C(C[C@@H]1C[C@H]2c3cc(NC(=O)Nc4ccc(C(F)(F)F)cc4)ccc3O[C@H]2[C@H](CO)O1)NCc1ccc(Cl)cc1,-37*
OC[C@@H]1Nc2ccc(-c3cccc(F)c3)cc2[C@@H]2[C@H]1CCN2Cc1ccncc1,1
CCCNC(=O)N1CC2(C1)CN(Cc1ccccc1)[C@H](CO)c1[nH]c3cc(OC)ccc3c12,-8
CN1c2ccc(Br)cc2[C@H]2[C@H](CCN2C(=O)c2cccc(F)c2)[C@H]1CO,-9
SMILES,DUX4 txn inh
CCS(=O)(=O)Nc1ccc2c(c1)C(=O)N(C)[C@H]1CC[C@H](CC(=O)Nc3ccccc3C)O[C@@H]1CO2,1
CCC(=O)N1[C@H](CO)[C@H](c2ccccc2)C12CN(C(=O)CN1CCOCC1)C2,2
Cc1ccccc1S(=O)(=O)N1CCCCN2[C@@H](CO)[C@@H](c3ccc(-c4cccnc4)cc3)[C@@H]2C1,0
O=C(C[C@H]1C[C@@H]2c3cc(NC(=O)CC4CC4)ccc3O[C@@H]2[C@@H](CO)O1)NCCc1ccccc1,-3
C/C=C/c1ccc([C@@H]2[C@@H](CO)N3CCCCN(S(=O)(=O)c4ccc(F)cc4)C[C@@H]23)cc1,-3
COc1ccc2c3c(n(C)c2c1)[C@@H](CO)N(C(=O)c1ccc(F)cc1)CC31CCN(CC2CC2)CC1,2
CCC(=O)N1CCCCN2[C@@H](CO)[C@@H](c3ccc(-c4cccc(C#N)c4)cc3)[C@@H]2C1,15
C[C@@H]1CN([C@@H](C)CO)C(=O)c2ccccc2-c2ccccc2CO[C@@H]1CN(C)Cc1cccc(C(F)(F)F)c1,-63*
C[C@H](O)C#Cc1ccc([C@H]2[C@H]3CN(S(=O)(=O)c4ccccc4)CCCCN3[C@H]2CO)cc1,2
CC(C)CC#Cc1ccc([C@@H]2[C@@H](CO)N3C(=O)CN(C(=O)Cc4ccccc4)C[C@H]23)cc1,-1
COc1ccc2c3c([nH]c2c1)[C@H](CO)N(CC1CC1)CC31CN(C(=O)c2ccccc2)C1,-24*
COc1cccc(C(=O)Nc2ccc3c(c2)C(=O)N(C)[C@H]2CC[C@H](CC(=O)NCCCN4CCOCC4)O[C@H]2CO3)c1,-2
COc1ccc2c3c(n(C)c2c1)[C@H](CO)N(Cc1ccncc1)CC31CCN(C(=O)Cc2ccncc2)CC1,-4
COc1ccccc1CN1C[C@@H]2N[C@H](C1)C2c1ccc(-c2ccccc2)cc1 (some centres not stated),-46*
C[C@H]1CCn2cc(nn2)COCCNC1=O,0
COc1ccc2c3c(n(C)c2c1)[C@H](CO)NCC31CN(Cc2ccccc2Cl)C1,4
COc1ccc(CN(C)C[C@@H]2OCc3cnnn3CCCC(=O)N([C@H](C)CO)C[C@@H]2C)cc1,6
C[C@@H]1CN([C@@H](C)CO)C(=O)c2c(c3ccccc3n2C)-c2ccccc2CO[C@@H]1CN(C)Cc1ccc(Cl)c(Cl)c1,12
C[C@@H]1CN([C@H](C)CO)C(=O)CCCn2nncc2CO[C@H]1CN(C)Cc1ccc(C(=O)Nc2ccccc2N)cc1,-22*
CO[C@H]1CN(C)C(=O)c2ccc(NC(=O)NC(C)C)cc2OC[C@H](C)N(S(C)(=O)=O)C[C@H]1C,-5
O=C(NCC(F)(F)F)[C@@H]1[C@@H](CO)[C@@H]2Cn3c(cccc3=O)[C@@H]2N1C(=O)C1CCC1,5
O=C(c1ccccc1)N1CC(=O)N2[C@@H](CO)[C@H](c3ccc(/C=C/c4ccccc4)cc3)[C@@H]2C1,2
CC(C)CC#Cc1ccc([C@@H]2[C@H](CO)N3CCCCN(S(=O)(=O)Cc4ccccc4)C[C@@H]23)cc1,2
CCCC#Cc1ccc2c(c1)[C@H]1[C@H](CCN1S(=O)(=O)c1ccc(F)cc1)[C@@H](CO)N2,12
O=C(c1cccc(F)c1)N1CC2(C1)[C@H](c1ccccc1)[C@H](CO)N2C(=O)C1CCOCC1,4
SMILES,DUX4 txn inh
O=S(=O)(c1cccc(F)c1)N1[C@@H]2CNC[C@H]1C2c1ccc(-c2cccnc2)cc1 (some centres not stated),-1
C[C@@H]1CN([C@H](C)CO)C(=O)CCCn2cc(nn2)CO[C@@H]1CN(C)S(=O)(=O)c1ccc(-c2ccccc2)cc1,-1
CC=Cc1ccc2n(c1=O)C[C@@H]1[C@@H](CO)[C@H](C(=O)NCCC)[C@H]2N1S(=O)(=O)c1cn(C)cn1 (mixture of isomers),3
CN(C)C(=O)c1cccc(-c2ccc(C3[C@@H]4CN(Cc5cncnc5)C[C@H]3N4)cc2)c1 (some centres not stated),14
CS(=O)(=O)Nc1ccc2c(c1)[C@@H]1C[C@@H](CC(=O)O)O[C@@H](CO)[C@@H]1O2,2
COc1ccc2c3c(n(C)c2c1)[C@H](CO)N(C)CC31CN(C(=O)C2CCC2)C1,23
COc1ccc(NC(=O)N2CCCCN3[C@@H](CO)[C@H](c4ccc(C#CCC(C)C)cc4)[C@@H]3C2)cc1,-1
